TEAD-YAP inh: TEAD-YAP interaction inhibition. HEK-TIYL cells, TEAD-Gal4/YAP UAS-luciferase luminescence. AID 1259422. inhibition, % at 9.12 µM. hit rate 1.4% among 640,000; in the data active means inhibition above about 32%;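 further: 0% = median of test compound wells and 100% = reference inhibitor wells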
GPR151 ag: human GPR151 activation; PathHunter beta-arrestin GPR151 cells, luminescence; hit rate 1% among 650,000; activation, % at 11.2 µM; AID 1508602; in the data active means activation above about 4.9%;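 further: 0% = median of compound wells and 100% = cells with positive control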
FBW7 act: activators of human E3 ligase FBW7 | Q969H0 | AlphaScreen FBW7–phospho-cyclin E peptide binding, activator screen | normalized activity (activation), % at 26.1 µM | hit rate 0.13% among 650,000 | AID 1259310; in the data active means normalized activity above about 1.9%;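 further: purified mutant Fbw7 with reduced substrate affinity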
Target sequence (Q969H0 whole entry, looked up): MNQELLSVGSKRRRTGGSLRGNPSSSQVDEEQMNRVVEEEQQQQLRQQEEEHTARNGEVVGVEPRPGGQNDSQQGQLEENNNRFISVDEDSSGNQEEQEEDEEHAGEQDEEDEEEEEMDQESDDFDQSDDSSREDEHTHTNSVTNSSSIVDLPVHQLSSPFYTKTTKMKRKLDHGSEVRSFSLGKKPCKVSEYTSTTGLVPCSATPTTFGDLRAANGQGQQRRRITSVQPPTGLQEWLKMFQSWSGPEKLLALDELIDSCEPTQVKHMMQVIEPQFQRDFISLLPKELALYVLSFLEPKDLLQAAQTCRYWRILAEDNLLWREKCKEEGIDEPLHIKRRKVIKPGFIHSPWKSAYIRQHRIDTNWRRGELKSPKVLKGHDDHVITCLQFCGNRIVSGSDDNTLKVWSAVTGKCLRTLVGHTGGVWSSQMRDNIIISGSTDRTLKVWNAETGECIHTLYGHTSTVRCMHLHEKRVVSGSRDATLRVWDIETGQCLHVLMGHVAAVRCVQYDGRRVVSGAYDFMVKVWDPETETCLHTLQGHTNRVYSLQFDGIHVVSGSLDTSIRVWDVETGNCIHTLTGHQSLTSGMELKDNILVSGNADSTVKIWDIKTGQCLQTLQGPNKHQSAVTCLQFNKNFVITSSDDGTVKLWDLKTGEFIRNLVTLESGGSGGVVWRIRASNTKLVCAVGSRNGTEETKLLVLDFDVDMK
MITF inh: inhibitors of human MITF; O75030; hit rate 0.91% among 650,000; AlphaScreen MITF homodimerization, bead proximity signal; inhibition, % at 2.6 µM; in the data active means inhibition above about 50%;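 further: 0% = vehicle wells with protein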
* marks the source's active call; other numbers are inactive results; . = no result given. Hits are enriched below; roughly 3.5% of the tested compounds scored in any of these assays.

SMILES	TEAD-YAP inh	GPR151 ag	FBW7 act	MITF inh
O=C(O)C(=O)/C(=C\c1ccccc1)c1ccc2ccccc2n1	-22	-2	0	21
CCN(CC)c1ccc2cc(I)c(=O)oc2c1	-28	0	2.9*	-10
CCNC(=O)COC(=O)Cn1nc(C)c([N+](=O)[O-])c1C	4	2	0	2
CCN(CC)C(=O)C1CCCN(c2nc(Nc3ccc(NC(C)=O)cc3)nc(N(CC)CC)n2)C1 (configuration not stated)	5	-2	0	2
COc1ccc(-c2nnc3n2N=C(c2ccc4c(c2)OCCO4)CS3)cc1	46*	-1	0	7
c1ccc(NNc2nc3ccccc3s2)cc1	36*	-1	0	10
COC(=O)c1ccc(/C=N/NC(=O)c2cc3ccccc3cc2O)cc1	21	-2	1	15
CC(=O)N(C1=C(N2CCOCC2)C(=O)c2ccccc2C1=O)c1cc(C)cc(C)c1	39*	1	0	36
COc1ccc2[nH]c(=O)c(CN(Cc3ccco3)C(=O)Nc3ccccc3OC)cc2c1	-4	-1	0	8
Cc1cccc(N(C)c2ccnc3c(-c4cccc(N)c4)cnn23)c1	-4	1	0	17
CC(Sc1nnc(-c2ccc3c(c2)OCO3)o1)C(N)=O (configuration not stated)	37*	-7	0	4
CN1CCN(Cc2cn[nH]c2-c2ccc(Cl)cc2)CC1	4	0	1	38
CCCCNc1ncnc2ccc(Br)cc12	45*	3	0	-6
CCOc1ccccc1NS(=O)(=O)c1ccc(OC)cc1	47*	1	1	13
CCOc1cccc2c1OC1(C)CC2NC(=O)N1c1cccc(F)c1 (configuration not stated)	11	3	4.4*	-5
COc1ccc(NC(=O)Nc2ccc(CN3CCN(C)CC3)cc2)cc1	-45	0	0	8
CCCN1C(=O)COc2ccc(-c3csc(NC(=O)C(CC)CC)n3)cc21	32*	0	0	3
C[C@H]1CC[C@H]2C(=O)O[C@H](CO)CN2[C@@H]1c1ccc(Br)cc1	.	-1	0	5
O=C1CCC(CCNCCOc2ccc(F)cc2)N1Cc1cccc(-n2cccn2)c1 (configuration not stated)	3	2	0	0
CCc1nn2cc(-c3ccccc3)nc2s1	74*	-10	0	10
CCOC(=O)C1=NN(C(=O)Cc2ccccc2)C(O)(C(C)(C)C)C1 (configuration not stated)	13	0	0	-6
COC(=O)COc1ccc(/C=C2\Oc3cc(OC)ccc3C2=O)cc1OC	-1	0	0	-10
Cc1cc2nc(-c3cc(N)ccc3O)oc2cc1C	65*	-8	0	6
COc1ccc2c(c1)[nH]c1c(=O)n(CCCN3CCCCCC3)cnc12	-3	1	0	-1
O=C1N(C2Cc3ccccc3C2)C[C@@H]2C[C@@H](c3cccn3-c3ncccn3)N3CCC[C@@]123	0	0	0	13
SMILES	TEAD-YAP inh	GPR151 ag	FBW7 act	MITF inh
Oc1ccc(-c2nc(-c3ccc(Br)cc3)no2)cc1	50*	-8	0	2
Cc1nc2nc3ccccc3n2c(C)c1CCC(=O)O	-16	-1	0	7
CCC(C)(C)C(=O)Nc1ccc(S(=O)(=O)N2CCC(C)CC2)cc1	11	-1	2.2*	15
c1ccc2c(c1)nnn1c3ccccc3nc21	35*	-9	0	4
Cc1c(C#N)c2ccccc2n1CC(=O)N1CCCCCC1	0	1	0	-5
COc1ccc2c(c1)C(C)CC(C)(C)N2C(=O)CSc1ncccn1 (configuration not stated)	-2	1	0	2
Cc1sc(NC(=O)c2ccc(S(=O)(=O)N(C)C)cc2)nc1-c1ccccc1	41*	0	0	-2
CCOC(=O)c1ccc(NC(=O)c2cccc(OCC)c2)cc1	-18	-2	0	-5
CCCCCn1c(=O)[nH]c2ccccc21	-6	2	0	-2
Fc1cc(-c2ccnc(Nc3ccc(-n4cnc(N5CCOCC5)n4)cc3)n2)cc(N2CCOCC2)c1	57*	-1	0	-14
Fc1ccc(-c2nsc3c(N4CCOCC4)ncnc23)cc1	68*	0	0	-1
Oc1ccc(Nc2nc3nonc3nc2Nc2cccc(Br)c2)cc1	45*	4	0	12
Cc1ccc2c(c1)-c1c(ssc1=Nc1cccc(Cl)c1)C(C)(C)N2C	-1	-1	0	-16
O=C(c1ccccc1F)N1CCN(Cc2c[nH]c3ccccc23)CC1	16	-1	0	35
CCN1CCN(CC(=O)c2cc(C)n(-c3ccccc3F)c2C)CC1	-36	0	0	62*
CC1(C)CC(=O)C2=C(C1)NC(=O)CC2c1ccc(F)c(F)c1 (configuration not stated)	2	1	0	16
O=S1(=O)N=C(Nc2ccc(I)cc2)c2ccccc21	-6	-1	0	11
COc1cccc(NC(=O)c2ccc(C)cc2)c1	62*	-10	0	6
CCC(C)(C)n1nnnc1C(c1ccc(O)cc1)N1CCc2ccccc2C1 (configuration not stated)	77*	1	0	-2
CC(=O)Oc1cccc(N2C(=O)c3ccc(-c4nc5ccccc5c(=O)o4)cc3C2=O)c1	3	0	0	16
CCOC(=O)C1CCN(Cc2ccc(Cl)cc2Cl)CC1	-1	0	0	39
CCCCc1c(C)c2ccc(O)c(C)c2oc1=O	-23	0	0	-2
O=C(OCC(=O)N1CCN(C(=O)c2ccco2)CC1)c1cc(O)c(O)c(O)c1	-8	-2	0	81*
CC(=O)N(C1=C(N2CCOCC2)C(=O)c2ccccc2C1=O)c1ccc(F)c(F)c1	32*	1	0	24
O=C(CSc1nc2c(sc(=S)n2-c2ccccc2)c(=O)n1-c1ccccc1)NC1CCCCC1	1	0	0	-7
SMILES	TEAD-YAP inh	GPR151 ag	FBW7 act	MITF inh
O=C1NC(c2ccccc2F)c2c(-c3ccccc3)n[nH]c21 (configuration not stated)	-3	-1	0	-7
Cc1ccc(C)n1-c1ccc(C(=O)O)cc1O	-10	-1	-1	62*
COc1ccc(C2=NOC(C(=O)NCc3ccc(F)cc3)C2)cc1OC (configuration not stated)	50*	1	0	8
CCN1/C(=C/c2ccc3ccccc3[n+]2CC)Sc2cc(OC)c(OC)cc21	91*	-1	-1	42
CC(=N/O)/C(C)=N\NC(=O)c1ccccn1	45*	-5	0	4
CC(=O)C1=C(O)C(=O)N(c2nc3ccccc3s2)C1c1ccc(Cl)cc1Cl (configuration not stated)	66*	1	0	20
O=c1c2ccccc2ncn1-c1ccc([N+](=O)[O-])cc1[N+](=O)[O-]	49*	-1	0	13
O=C(Nc1nc2ccccc2[nH]1)c1cc(F)c(F)cc1Cl	54*	-10	0	10
O=C1C=CC(=NS(=O)(=O)c2cccc(C(=O)O)c2)C=C1	-2	-1	0	64*
O=C1OC(c2ccccc2)=N/C1=C\c1ccccc1Br	-4	0	0	-8

Source: PubChem BioAssay
